Experimental data taken from ChEMBL document CHEMBL3988442, “University of Dundee, Small-Polar-MMV Screening Library” (2021).
For some of these results: Results with a measured potency or affinity are listed apart.

Legend:
Design in all cases: scale not given: direction of the effect not stated beside the values
[1] = biological target: Protein translocase subunit SecA (Escherichia coli (strain K12)) (UniProt P10408); assay: Assay to Identify E. coli SecA ATPase Inhibitors; format: functional; details: 30 µM
[2] = biological target: T1, Ubiquitin-activating enzyme e1, putative (Leishmania donovani (strain BPK282A1)) (UniProt E9BSI1); assay: Leishmania donovani Ubiquitin Activating Enzyme (LdE1); format: functional; details: 30 µM
T1 sequence (whole entry): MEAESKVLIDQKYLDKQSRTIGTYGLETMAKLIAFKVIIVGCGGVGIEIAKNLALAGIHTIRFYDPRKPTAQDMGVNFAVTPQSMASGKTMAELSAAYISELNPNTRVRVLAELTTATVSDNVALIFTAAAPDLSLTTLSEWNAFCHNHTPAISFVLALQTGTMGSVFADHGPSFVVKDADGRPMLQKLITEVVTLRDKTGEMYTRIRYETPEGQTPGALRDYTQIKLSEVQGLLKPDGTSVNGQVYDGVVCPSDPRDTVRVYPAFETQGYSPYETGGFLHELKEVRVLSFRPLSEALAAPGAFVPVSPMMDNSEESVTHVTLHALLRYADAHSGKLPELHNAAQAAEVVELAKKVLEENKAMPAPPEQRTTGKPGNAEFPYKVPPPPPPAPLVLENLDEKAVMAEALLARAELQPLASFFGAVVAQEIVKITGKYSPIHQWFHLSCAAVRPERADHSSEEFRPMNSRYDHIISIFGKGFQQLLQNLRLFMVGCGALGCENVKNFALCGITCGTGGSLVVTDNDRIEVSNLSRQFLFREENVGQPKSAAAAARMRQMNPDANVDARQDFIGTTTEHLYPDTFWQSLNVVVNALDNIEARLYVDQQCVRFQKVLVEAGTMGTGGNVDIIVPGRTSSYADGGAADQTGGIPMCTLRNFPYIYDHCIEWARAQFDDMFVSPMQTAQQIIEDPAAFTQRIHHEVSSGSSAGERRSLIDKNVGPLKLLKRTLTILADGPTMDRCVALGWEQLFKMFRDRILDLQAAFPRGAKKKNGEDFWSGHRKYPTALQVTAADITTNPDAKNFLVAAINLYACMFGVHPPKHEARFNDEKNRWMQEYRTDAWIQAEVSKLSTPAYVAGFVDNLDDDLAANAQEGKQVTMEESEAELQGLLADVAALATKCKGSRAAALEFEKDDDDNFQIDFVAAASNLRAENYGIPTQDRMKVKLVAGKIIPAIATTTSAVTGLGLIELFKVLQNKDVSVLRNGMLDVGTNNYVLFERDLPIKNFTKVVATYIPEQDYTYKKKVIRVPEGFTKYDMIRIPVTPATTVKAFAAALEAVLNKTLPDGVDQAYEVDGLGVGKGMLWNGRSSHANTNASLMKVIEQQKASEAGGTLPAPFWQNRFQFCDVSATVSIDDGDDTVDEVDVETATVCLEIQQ

[3] = biological target: AMP-activated protein kinase, AMPK (Homo sapiens) (UniProt P54646+O43741+P54619+Q9UGJ0+Q9Y478+Q13131+Q9UGI9); assay: AMP-dependent Kinase enzyme assay. An in vitro enzyme assay that detects ADP turnover that is directly proportional to AMPK activity. This uses naive AMPK that is activated during the assay with MK-8722; format: functional; details: 30 µM
[4] = biological target: Sialic acid-binding Ig-like lectin 9 (Homo sapiens) (UniProt Q9Y336); assay: Hs-Siglec9 ALPHAscreen SOP 20170721; details: 10 µM
Trypanosoma cruzi = assay: Trypanosoma cruzi phosphomannomutase and mannose-1-phosphate guanylyltransferase assay; format: functional; details: 10 µM
[5] = biological target: T2, Arginase-2, mitochondrial (Homo sapiens) (UniProt P78540); assay: in vitro enzyme assay to detect the production of urea directly proportional to the activity of Arginase II; format: functional; details: 33.3 µM; also: in the data most compounds retested in dose-response had high values
T2 sequence (whole entry): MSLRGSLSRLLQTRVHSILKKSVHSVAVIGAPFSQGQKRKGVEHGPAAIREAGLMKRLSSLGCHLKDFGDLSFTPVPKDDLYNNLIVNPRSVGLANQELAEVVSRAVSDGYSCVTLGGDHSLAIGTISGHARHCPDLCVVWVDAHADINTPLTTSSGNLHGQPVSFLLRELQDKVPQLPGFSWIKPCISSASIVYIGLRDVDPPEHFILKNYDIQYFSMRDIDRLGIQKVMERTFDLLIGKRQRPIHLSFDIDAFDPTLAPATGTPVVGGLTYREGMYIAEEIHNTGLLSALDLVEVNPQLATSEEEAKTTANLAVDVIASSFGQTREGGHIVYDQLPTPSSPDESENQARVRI

[6] = biological target: T3, Proteasome subunit beta (Trypanosoma cruzi) (UniProt O96673); assay: Trypanosoma cruzi proteasome chymotrypsin-like activity (TcProtChymo) assay.; also: in the data most compounds retested in dose-response had high values; format: functional; details: 9.37 µM
T3 sequence (whole entry): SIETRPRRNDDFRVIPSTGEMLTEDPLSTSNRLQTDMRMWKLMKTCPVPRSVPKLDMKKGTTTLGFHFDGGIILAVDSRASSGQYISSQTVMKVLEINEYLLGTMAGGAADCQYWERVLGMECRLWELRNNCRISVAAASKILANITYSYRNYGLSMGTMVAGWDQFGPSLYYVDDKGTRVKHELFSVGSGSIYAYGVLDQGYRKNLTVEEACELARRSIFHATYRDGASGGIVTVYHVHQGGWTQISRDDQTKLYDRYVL

Homo sapiens = species on record: Homo sapiens; assay: To identify inhibition of the IFN signalling (Jak-Stat) pathway via expression of an eGFP reporter gene under the control of an IFN-stimulated response element (ISRE) containing MxA promoter.; format: functional; details: 30 µM
[7] = biological target: T4, Tyrosyl-tRNA synthetase, putative (Trypanosoma cruzi (strain CL Brener)) (UniProt Q4DSP6); assay: Trypanosoma cruzi tyrosyl tRNA synthetase (TcYRS) _High Tyrosine SOP; format: functional; details: 30 µM; also: in the data most compounds retested in dose-response had high values
T4 sequence (whole entry): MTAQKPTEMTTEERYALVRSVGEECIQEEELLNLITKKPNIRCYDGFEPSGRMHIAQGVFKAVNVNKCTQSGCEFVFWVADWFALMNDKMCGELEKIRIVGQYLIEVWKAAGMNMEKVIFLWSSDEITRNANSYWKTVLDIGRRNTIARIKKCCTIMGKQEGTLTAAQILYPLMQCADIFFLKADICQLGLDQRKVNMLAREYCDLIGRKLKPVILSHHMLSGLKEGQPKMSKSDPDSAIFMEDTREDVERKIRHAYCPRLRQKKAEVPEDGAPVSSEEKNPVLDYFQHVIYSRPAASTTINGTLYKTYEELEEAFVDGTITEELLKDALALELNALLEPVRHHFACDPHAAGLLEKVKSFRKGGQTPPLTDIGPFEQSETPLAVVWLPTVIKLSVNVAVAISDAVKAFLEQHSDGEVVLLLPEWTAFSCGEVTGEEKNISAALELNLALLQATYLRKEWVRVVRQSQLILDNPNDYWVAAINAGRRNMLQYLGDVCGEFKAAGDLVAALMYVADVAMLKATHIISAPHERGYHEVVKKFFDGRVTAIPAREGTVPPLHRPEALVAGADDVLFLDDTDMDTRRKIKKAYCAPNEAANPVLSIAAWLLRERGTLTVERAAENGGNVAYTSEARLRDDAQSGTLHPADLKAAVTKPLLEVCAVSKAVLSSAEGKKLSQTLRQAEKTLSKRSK

[8] = biological target: T4, Tyrosyl-tRNA synthetase, putative (Trypanosoma cruzi (strain CL Brener)); assay: Trypanosoma cruzi tyrosyl tRNA synthetase (TcYRS) SOP; format: functional; details: 30 µM
[9] = biological target: Chromo domain-containing protein 1 (Saccharomyces cerevisiae (strain ATCC 204508 / S288c) (Baker's yeast)) (UniProt P32657); assay: ScCHD-1 Enzyme Inhibition Assay; format: functional; details: 30 µM; also: in the data most compounds retested in dose-response had high values
Chromo domain-containing protein 1 (Saccharomyces cerevisiae (strain ATCC 204508 / S288c) (Baker's yeast)), sequence (P32657 whole entry, the tested form may be a part): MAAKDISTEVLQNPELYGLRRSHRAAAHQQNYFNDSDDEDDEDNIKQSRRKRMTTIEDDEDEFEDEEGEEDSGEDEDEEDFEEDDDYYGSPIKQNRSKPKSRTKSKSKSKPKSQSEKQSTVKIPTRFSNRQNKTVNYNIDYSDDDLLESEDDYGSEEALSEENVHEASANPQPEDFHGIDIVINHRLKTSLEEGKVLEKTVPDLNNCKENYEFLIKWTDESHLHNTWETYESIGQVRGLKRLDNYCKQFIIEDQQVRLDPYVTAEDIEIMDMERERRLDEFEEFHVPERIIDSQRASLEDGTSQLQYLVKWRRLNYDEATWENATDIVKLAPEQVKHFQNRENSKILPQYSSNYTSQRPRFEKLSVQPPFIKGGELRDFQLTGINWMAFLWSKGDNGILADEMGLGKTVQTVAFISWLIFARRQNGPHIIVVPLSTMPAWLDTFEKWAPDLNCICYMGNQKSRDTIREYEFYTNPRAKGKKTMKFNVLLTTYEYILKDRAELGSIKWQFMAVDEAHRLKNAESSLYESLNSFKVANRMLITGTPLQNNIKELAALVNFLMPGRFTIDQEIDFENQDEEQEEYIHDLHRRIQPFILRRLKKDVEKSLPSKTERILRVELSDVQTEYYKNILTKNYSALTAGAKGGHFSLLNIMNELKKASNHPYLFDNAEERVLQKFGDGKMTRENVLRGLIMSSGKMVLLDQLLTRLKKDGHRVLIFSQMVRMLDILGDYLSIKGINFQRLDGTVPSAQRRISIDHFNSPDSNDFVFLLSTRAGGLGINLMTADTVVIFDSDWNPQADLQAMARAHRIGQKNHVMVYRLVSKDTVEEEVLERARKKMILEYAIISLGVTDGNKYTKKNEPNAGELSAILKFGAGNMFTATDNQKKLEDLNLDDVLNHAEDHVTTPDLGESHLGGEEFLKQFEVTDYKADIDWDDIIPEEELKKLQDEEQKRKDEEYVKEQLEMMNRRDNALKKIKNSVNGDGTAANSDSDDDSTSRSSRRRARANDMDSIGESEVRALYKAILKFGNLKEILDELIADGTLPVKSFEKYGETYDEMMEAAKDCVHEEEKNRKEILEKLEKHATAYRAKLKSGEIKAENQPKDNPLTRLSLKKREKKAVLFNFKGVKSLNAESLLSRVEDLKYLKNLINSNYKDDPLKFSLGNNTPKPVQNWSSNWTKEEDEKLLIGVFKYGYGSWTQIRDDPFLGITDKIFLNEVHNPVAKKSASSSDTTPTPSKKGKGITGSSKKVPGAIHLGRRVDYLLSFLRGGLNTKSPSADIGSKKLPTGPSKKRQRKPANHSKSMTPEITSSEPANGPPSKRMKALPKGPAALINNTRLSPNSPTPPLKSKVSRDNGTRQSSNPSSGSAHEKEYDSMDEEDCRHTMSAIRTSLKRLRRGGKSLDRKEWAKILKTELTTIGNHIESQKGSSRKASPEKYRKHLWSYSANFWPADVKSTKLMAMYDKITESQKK

Sialic acid-binding Ig-like lectin 9 (Homo sapiens), sequence (Q9Y336 whole entry): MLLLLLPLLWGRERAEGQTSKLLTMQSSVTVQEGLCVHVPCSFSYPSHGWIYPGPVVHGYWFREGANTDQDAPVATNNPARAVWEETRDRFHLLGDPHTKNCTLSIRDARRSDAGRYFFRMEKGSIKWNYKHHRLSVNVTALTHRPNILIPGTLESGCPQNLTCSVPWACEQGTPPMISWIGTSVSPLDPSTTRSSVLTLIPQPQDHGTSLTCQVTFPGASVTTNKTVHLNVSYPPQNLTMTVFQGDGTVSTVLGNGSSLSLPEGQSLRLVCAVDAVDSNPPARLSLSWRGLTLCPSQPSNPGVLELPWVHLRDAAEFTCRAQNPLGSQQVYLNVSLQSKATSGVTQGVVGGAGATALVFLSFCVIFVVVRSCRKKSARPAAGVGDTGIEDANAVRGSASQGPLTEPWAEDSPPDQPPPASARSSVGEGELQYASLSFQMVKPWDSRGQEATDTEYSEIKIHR
Protein translocase subunit SecA (Escherichia coli (strain K12)), sequence (P10408 whole entry): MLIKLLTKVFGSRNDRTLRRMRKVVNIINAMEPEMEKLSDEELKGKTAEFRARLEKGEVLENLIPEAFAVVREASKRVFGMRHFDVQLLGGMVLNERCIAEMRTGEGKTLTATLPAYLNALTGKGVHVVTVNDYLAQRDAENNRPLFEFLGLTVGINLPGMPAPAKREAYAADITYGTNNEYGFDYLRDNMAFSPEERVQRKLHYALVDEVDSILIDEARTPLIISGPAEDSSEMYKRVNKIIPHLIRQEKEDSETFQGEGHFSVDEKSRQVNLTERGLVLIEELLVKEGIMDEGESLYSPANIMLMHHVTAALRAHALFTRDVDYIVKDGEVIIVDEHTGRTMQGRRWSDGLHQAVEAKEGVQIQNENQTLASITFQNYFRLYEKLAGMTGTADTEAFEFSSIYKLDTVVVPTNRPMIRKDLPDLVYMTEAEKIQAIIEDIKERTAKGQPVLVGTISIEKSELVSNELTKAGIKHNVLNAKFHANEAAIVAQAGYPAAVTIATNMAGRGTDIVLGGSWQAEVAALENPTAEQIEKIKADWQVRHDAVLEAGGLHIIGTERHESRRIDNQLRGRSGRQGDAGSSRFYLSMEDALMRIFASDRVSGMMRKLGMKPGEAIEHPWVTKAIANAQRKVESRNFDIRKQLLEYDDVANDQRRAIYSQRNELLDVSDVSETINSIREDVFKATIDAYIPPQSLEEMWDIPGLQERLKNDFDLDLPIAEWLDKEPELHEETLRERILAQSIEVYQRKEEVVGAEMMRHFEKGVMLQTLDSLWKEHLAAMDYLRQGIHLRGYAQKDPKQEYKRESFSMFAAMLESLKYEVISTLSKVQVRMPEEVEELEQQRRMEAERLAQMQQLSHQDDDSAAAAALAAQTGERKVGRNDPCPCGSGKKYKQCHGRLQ

Compound	Percent Effect [1] [%]	Percent Effect [2] [%]	Percent Effect [3] [%]	Percent Effect [4] [%]	Percent Effect (Trypanosoma cruzi) [%]	Percent Effect [5] [%]	Percent Effect [6] [%]	Percent Effect (Homo sapiens) [%]	Percent Effect [7] [%]	Percent Effect [8] [%]	Percent Effect [9] [%]
COc1c(CNCc2ccc(C(=O)N(C)C)cc2)c(C)nn1C	-4.19	1.27	7.36	-0.0396	2.97	1.07	8.23	27.1	3.12	7.59	-4.86
CNS(=O)(=O)c1cccc(CNc2nccc(C(F)(F)F)n2)c1	-0.353	16.2	14.6	-2.3	5.19	-1.6	15.1	46.9	-0.493	16.1	-15.9
O=C1CC(c2ccccc2)C2(CCN(CC3CC3)CC2)N1 (stereo unspecified)	-1.75	10.7	3.12	-1.87	5.02	-55	9.23	0.446	5.21	20	-5.25
Cc1ccc(S(=O)(=O)NC2CNC(=O)C2)cc1C (stereo unspecified)	-5.32	8.22	-5.53	-8.87	0.588	1.82	3.9	-1.25	7.53	12.5	-3.53
COc1cc(CNC2CCCc3c2cnn3C)cc(OC)c1 (stereo unspecified)	-5.5	8.11	139	9.27	1.6	-3.61	-1.44	2.92	5.42	3.7	-10
Cc1[nH]c(=O)[nH]c(=O)c1CN1CCCC(CCc2c(F)cccc2F)C1 (stereo unspecified)	-0.639	8.11	-5.43	13.8	1.16	1.91	9.14	5.92	3.7	-9.76	-1.15
Fc1ccc(CN2CCO[C@H]3[C@H](OCC4CC4)CC[C@@H]32)cc1	-2.57	-2.67	3.82	0.245	4.83	-41.4	8.89	-14.2	2.08	-30	-4.58
CN1CCC(C(=O)NCc2nncn2-c2ccccc2)CC1=O (stereo unspecified)	-2.63	5.41	-5.14	5.74	-3.87	-2	0	13.5	4.43	1.24	-2.07
Cc1cnn(CC2CCCCN2C(=O)c2ccnc(N(C)C)c2)c1 (stereo unspecified)	-4.87	10.4	2.75	9.97	-0.49	4.42	13.8	5.85	2.86	9.41	-16.5
COCC(NC(=O)c1ccc[nH]1)c1cccc(C(F)(F)F)c1 (stereo unspecified)	-6.18	2.74	-4.37	35.1	9.01	32.3	4.79	3.46	0	10	-5.6
O=C(c1cscn1)N1C[C@@H]2C[C@@H](c3nnc(C4CC4)o3)O[C@@H]2C1	1.55	7.79	2.51	-3.79	-10.2	22.6	10.4	7.19	-1.06	6.41	-7.72
